Sampled rows, rich in hits. Any-hit rate of the full collection: about 2.7%.
IDH1 R132H inh: blocks human mutant IDH1 R132H enzyme. O75874. IDH1-R132H enzyme, NADPH consumption, diaphorase/resazurin fluorescence. Potency, µM (titrated, usually from 76.6 µM), inactives show at the highest dose activity change, negative = inhibition, actives largely listed as inhibitors. 390,000 tested, 0.093% active. AID 602179; also: % is scaled to controls: 0 for no effect and ±100 for the full control effect; nearly all actives have a fitted effect of over 65% in size
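IDH1-R132H (0.5 ug/mL) preincubated 30 min with compound, then NADPH (0.016 mM) and alpha-KG (2 mM) added; 80 min at RT, pH 7.5. Remaining NADPH coupled via diaphorase/resazurin to fluorescence (540/590 nm); concentration-response curves normalized to no-enzyme control.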
rTrxR1 inhibitor: rat TrxR1 inhibition; Potency, µM (doses to about 114 µM), for inactives: at the top dose activity change, negative = inhibition, most hits filed as inhibitors; recombinant rTrxR1, NADPH fluorescence consumption, selenite substrate; 390,000 tested, 1% active; O89049; also: % is scaled to controls: 0 for no effect and ±100 for the full control effect; nearly all actives have a fitted effect of over 65% in size
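Rat TrxR1 (90 nM in the dispensed reagent) was pre-reduced with 400 uM NADPH for 5 min at room temperature, then incubated with compound for 15 min. After 400 uM selenite was added, NADPH fluorescence (Ex 340/Em 450 nm) was followed for 8 min.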
HEK293 tox: cytotoxicity counter-screen for GLP-1 receptor inverse agonists; HEK293 cAMP-luciferase reporter cells, luminescence, 24 h; Potency, µM (highest dose often 38.3 µM), for the others: top-dose activity change, negative = inhibition, hits mostly inhibitors; 410,000 tested, 0.13% active; AID 624418;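 also: loss of luciferase light is scored as toxicity; % is scaled to controls: 0 for no effect and ±100 for the full control effect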
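Here, cytotoxicity is scored as loss of luminescence. The MLSMR collection was tested on cells seeded in medium containing 10% Nu serum, with a 24 hr compound exposure preceded by 12 hours of culture.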
GLP1R inv ag: inverse agonists of human GLP-1 receptor. P43220. HEK293 GLP-1R CRE-luciferase, luminescence, 24 h; GLP-1R form is constitutively active. Potency, µM (series often up to 38.3 µM), for inactives: at the highest dose activity change, negative = inhibition, hits mostly inhibitors. 410,000 tested, 1.6% active; also: % is scaled to controls: 0 for no effect and ±100 for the full control effect; nearly all actives have a fitted effect of over 55% in size
Target sequence (P43220 whole entry, looked up): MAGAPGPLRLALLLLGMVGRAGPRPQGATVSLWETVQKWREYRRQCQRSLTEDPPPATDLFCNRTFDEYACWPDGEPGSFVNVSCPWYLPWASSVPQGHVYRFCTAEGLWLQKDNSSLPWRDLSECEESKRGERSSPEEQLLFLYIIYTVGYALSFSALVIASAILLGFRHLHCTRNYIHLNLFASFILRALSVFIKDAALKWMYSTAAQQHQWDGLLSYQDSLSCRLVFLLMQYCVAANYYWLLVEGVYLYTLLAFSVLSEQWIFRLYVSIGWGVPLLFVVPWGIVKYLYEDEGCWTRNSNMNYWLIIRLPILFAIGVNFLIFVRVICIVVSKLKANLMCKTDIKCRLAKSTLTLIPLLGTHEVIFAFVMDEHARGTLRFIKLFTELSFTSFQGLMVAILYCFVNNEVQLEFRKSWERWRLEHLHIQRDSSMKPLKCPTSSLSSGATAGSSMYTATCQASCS
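Constitutively active GLP-1R drives a cAMP-responsive luciferase in stably transfected HEK293 cells; test compounds are added after overnight (12 h) attachment and left 24 hr, and signal loss in luminescence marks inhibition.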
TrxR1 substrate: rat thioredoxin reductase 1 substrate activity; O89049; purified TrxR1 substrate turnover, NADPH consumption readout; Potency, µM (doses to about 114 µM), without a hit: at the highest dose activity change, negative = substrate turnover; 390,000 tested, 0.01% active; AID 588456; also: % is scaled to controls: 0 for no effect and ±100 for the full control effect; nearly all actives have a fitted effect of over 50% in size
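Rat TrxR1, dispensed at 90 nM, was prereduced with 400 uM NADPH (final) for 5 min at ~22 deg C, then incubated with compound 15 min before 400 uM selenite. A first-read NADPH fluorescence drop versus no-compound background flagged substrates.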
GLP-1R agonist: activates the human GLP-1 receptor | AID 624172 | 380,000 tested, 0.007% active | P43220 | HEK293 GLP-1R CRE-luciferase, luminescence, 4-6 h; cells express a hypersensitive GLP-1R form | Potency, µM (series often up to 45.6 µM), for the others: top-dose activation, actives largely listed as activators; also: % of control where 0% means no effect
Starred values were filed as active, the others as inactive; ? = inconclusive; · = not tested or not shown; [ ] = dose if it differs, or a comment. Calls follow the shape of the dose curve; as a rule, active = well fitted curve in the direction sought with a large enough effect; inconclusive = small, poorly fitted or top-dose-only effect, or another doubt; inactive = no such curve, though single readings can be large; an effect the other way counts as inactive or inconclusive. Potency is read from the fitted curve at half-maximal effect.

SMILES	IDH1 R132H inh	rTrxR1 inhibitor	HEK293 tox	GLP1R inv ag	TrxR1 substrate	GLP-1R agonist
CC(C)c1cccc(C(C)C)c1OC(=O)NC(=O)c1c(F)cccc1F	9.3%	20.0%	11.2%	8.91µM*	-6.9%	-2.6%
CCNC(C)Cc1ccc2c(c1)OCO2 (stereo not drawn)	·	·	·	·	·	10.1%[110 µM]
CC(=O)Nc1ccc(C=C2C(=O)NC(=O)NC2=O)cc1	0.1%	-49.5%[57.1 µM]	59.6%	8.8%	11.8%[57.1 µM]	10.0%
CCOC(=O)[C@]12Cc3cc(OC)ccc3[C@H]1N(C)C(=O)c1cc(OC)ccc12	·	·	-11.3%	?	·	-27.1%
Cc1ccc(NC2=C(NC(=O)c3ccccc3)C(=O)c3ccccc3C2=O)cc1Cl	17.6%	1.58µM*	?	?	?	-15.8%
CCCCOP(=O)(OCCCC)C(Nc1ccc(C(=O)OCC)cc1)c1ccncc1 (stereo not drawn)	-7.4%	7.2%	-11.8%	?	-5.2%	12.5%
CN1CCC2(CC1)c1ccccc1-c1ccccc12	2.3%	15.7%	?	11.2µM*	8.2%[57.1 µM]	-4.3%
O=C(COc1ccc(Cl)cc1)N(c1ccccc1Cl)C1CN2CCC1CC2 (stereo not drawn)	2.6%	-5.7%[57.1 µM]	?	2.51µM*	2.7%[57.1 µM]	1.2%
COCOC1CCC2C3CCC4=CC(=O)CCC4=C3C=CC12C (stereo not drawn)	11.4%	39.8µM*	12.5%	0.9%	3.0%	4.5%
Cc1ccc(NC(=O)c2nc(S(=O)(=O)Cc3ccccc3)ncc2Cl)cc1	5.3%	8.91µM*	?	?	-1.5%	-4.9%
CC1=Nc2ccccc2/C1=C/c1c(O)[nH]c(=O)[nH]c1=O	0.8%	?	-18.1%	-0.5%	-17.2%	-5.2%
CCOC(=O)[C@]12Cc3ccc(C)cc3[C@H]1N(C1CCCCC1)C(=O)c1cc(OC)ccc12	·	·	11.2µM*	?	·	-12.0%
CC(C)CCOP(=O)(c1ccc(N(C)C)cc1)C(O)c1ccc(Cl)cc1Cl (stereo not drawn)	9.9%	-6.5%[57.1 µM]	?	6.31µM*	-7.0%[57.1 µM]	5.8%
Oc1ccc2c3c1O[C@H]1[C@@H](O)C=CC4[C@@H](C2)NCC[C@@]341 (stereo partly drawn)	·	·	·	·	·	4.1%
CC(=O)n1c(Cl)c(NC(=O)CCl)c2ccccc21	3.9%	?	?	?	5.9%[57.1 µM]	-0.1%
Cc1cccc(NC(=O)Oc2ccc(Cl)c3cccnc23)c1	-3.2%	·	?	10µM*	·	14.4%
Cc1ccc(NS(=O)(=O)c2ccc(Cl)c(NC(=S)NC(=O)C3CCCCC3)c2)cc1Cl	-8.6%	18.6%[57.1 µM]	?	?	5.3%[57.1 µM]	-11.4%
C=C1C(C)C2C(Cc3ccccc3)NC(=O)C23C(OC(C)=O)C=CC(C)(O)CC(C)CC=CC3C1O (stereo not drawn)	3.3%	17.4%[57.1 µM]	-30.4%	77.7%	14.8%[57.1 µM]	20.0%
Cc1ccccc1C(c1ncccc1C)N(C)C(=O)C1CCN(CCOc2ccc(Cl)cc2Cl)CC1 (stereo not drawn)	·	·	10µM*	?	·	-11.1%
CCOc1cc(C=C2C(=O)NC(=O)NC2=O)ccc1OS(=O)(=O)c1ccccc1	5.9%	?	4.0%	-27.9%	2.8%[57.1 µM]	-8.4%
CN(C)c1ccc(C=C2C(=O)NC(=S)NC2=O)cc1	-3.7%	3.98µM*	-5.7%	8.3%	-9.7%	-2.4%
CC12CCC(O)CC1CCC1C2CCC2(C)C(C3=CC(=O)OC3)CCC12O (stereo not drawn)	-1.5%	2.7%[11.4 µM]	?	1.12µM*	6.3%[57.1 µM]	-30.2%
COc1ccc2c(c1)c(C(=O)O)c(C)n2CC(C)C	5.0%	13.5%	-15.0%	-28.6%	12.1%	-1.2%
Cc1ccc(C)c(S(=O)(=O)c2nnn3c2nc(N2CCN(C)CC2)c2sccc23)c1	0.0%	16.1%	-5.0%	35.3%	2.7%	·
CCOc1ccc(C=C2C(=O)NC(=S)NC2=O)cc1OCC	-3.0%	8.91µM*	-1.3%	36.6%	7.7%[57.1 µM]	1.8%
Cc1cccc2sc(NNC(=O)c3cc(-c4cccs4)nc4ccccc34)nc12	-4.4%	8.5%	?	?	12.1%	-8.2%

Compound activity as filed in PubChem BioAssay.
